Data taken from PubChem BioAssay AID1159580 (chemical genetic matrix, 2015).
Values joined by “and” are separate entries in the source; they are usually repeats but may differ in a detail not shown here. Equal entries are not always repeated. The campaign covered roughly 5,500 compounds. About 2,000 (36%) were called active. About 18% were inconclusive and are not listed. Rule as the data show it: active = normalized growth mostly below about 0.91 (no sharp cut-off); inconclusive = no clear call, values can overlap the other calls; inactive = mostly above about 0.92. The list shows a part of the results.

Experiment: chemical genetic growth profiling, strain panel (AID 1159580);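 also: tested at 20 µM; growth read once vehicle control cultures reached saturation at 30 °C; 1 = growth at the plate median or of vehicle wells; lower values mean less growth of the strain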
Conditions: S. cerevisiae deletion strains, growth OD

Measured: normalized growth

COc1ccc2[nH]cc(CCNC(C)=O)c2c1
inactive: locus YAL013W, strain DEP1, active compounds read low 1.01 | locus YAL021C, strain ccr4, active compounds read low 0.977 | locus YAL026C, strain drs2, active compounds read low 0.983 | locus YAL030W, strain snc1, active compounds read low 0.984 | locus YAL040C, strain CLN3, active compounds read low 0.996 | locus YBL061C, strain skt5, active compounds read low 0.969 | locus YBR009C, strain hhf1, active compounds read low 0.983 | locus YBR021W, strain FUR4, active compounds read low 1.01 | locus YBR023C, strain chs3, active compounds read low 0.979 | locus YBR171W, strain sec66, active compounds read low 0.966 | locus YBR229C, strain ROT2, active compounds read low 1.02 | locus YBR231C, strain swc5, active compounds read low 0.971 | locus YBR279W, strain paf1, active compounds read low 0.978 | locus YCL011C, strain gbp2, active compounds read low 0.979 | locus YCL016C, strain dcc1, active compounds read low 0.972 | locus YCL029C, strain bik1, active compounds read low 1.02 | locus YCL061C, strain MRC1 (second series), active compounds read low 1.01 | locus YCL061C, strain MRC1, active compounds read low 0.984 | locus YCL069W, strain vba3, active compounds read low 0.977 | locus YCR088W, strain abp1, active compounds read low 0.968 | locus YDL005C, strain med2, active compounds read low 0.959 | locus YDL035C, strain GPR1, active compounds read low 1.01 | locus YDL040C, strain nat1, active compounds read low 0.971 | locus YDL074C, strain BRE1, active compounds read low 1.02 | locus YDL101C, strain DUN1, active compounds read low 1.01 | locus YDL134C, strain PPH21, active compounds read low 1.01 | locus YDL185W, strain tfp1, active compounds read low 1.03 | locus YDL192W, strain arf1, active compounds read low 1.03 | locus YDR001C, strain nth1, active compounds read low 0.973 | locus YDR069C, strain doa4, active compounds read low 0.958 | locus YDR101C, strain arx1, active compounds read low 1.02 | locus YDR137W, strain rgp1, active compounds read low 0.992 | locus YDR150W, strain NUM1, active compounds read low 1 and 1.01 | locus YDR159W, strain sac3, active compounds read low 0.943 | locus YDR162C, strain NBP2, active compounds read low 1.02 | locus YDR195W, strain ref2 0.959 | locus YDR297W, strain sur2, active compounds read low 0.967 | locus YDR318W, strain mcm21, active compounds read low 1.02 | locus YDR334W, strain swr1, active compounds read low 0.969 | locus YDR335W, strain msn5, active compounds read low 0.977 | locus YDR363W, strain ESC2, active compounds read low 0.996 | locus YDR388W, active compounds read low 1.02 | locus YDR392W, strain spt3, active compounds read low 0.958 | locus YDR502C, strain sam2, active compounds read low 1.03 | locus YEL003W, strain gim4, active compounds read low 0.974 | locus YEL037C, strain rad23, active compounds read low 0.966 | locus YEL061C, strain CIN8 (second series), active compounds read low 0.972 | locus YEL061C, strain CIN8, active compounds read low 1 | locus YER002W, strain NOP16, active compounds read low 0.999 | locus YER015W, strain faa2, active compounds read low 0.981 | locus YER016W, strain bim1, active compounds read low 0.975 | locus YER110C, active compounds read low 1.02 | locus YER111C, strain swi4, active compounds read low 0.976 | locus YER155C, strain BEM2 (second series), active compounds read low 0.971 | locus YER155C, strain BEM2, active compounds read low 0.998 | locus YER167W, strain BCK2, active compounds read low 1.01 | locus YFR010W, strain ubp6, active compounds read low 0.955 | locus YGL078C, strain dbp3, active compounds read low 1.02 | locus YGL086W, strain mad1, active compounds read low 1.02 | locus YGL167C, strain pmr1, active compounds read low 0.96 | locus YGL173C, strain kem1, active compounds read low 0.955 | locus YGL227W, strain vid30, active compounds read low 0.962 | locus YGL240W, strain doc1, active compounds read low 0.963 | locus YGL248W, strain PDE1, active compounds read low 1.01 | locus YGL253W, strain hxk2, active compounds read low 0.983 | locus YGR078C, strain PAC10, active compounds read low 1.02 and 1.01 | locus YGR135W, strain pre9, active compounds read low 1.03 | locus YGR229C, strain SMI1, active compounds read low 1.01 | locus YGR252W, strain gcn5, active compounds read low 1.05 | locus YHR013C, strain ard1, active compounds read low 0.968 | locus YHR027C, strain rpn1, active compounds read low 0.994 | locus YHR030C, strain SLT2, active compounds read low 0.998 and 0.997 | locus YHR079C, strain IRE1 (second series), active compounds read low 1.02 | locus YHR079C, strain IRE1, active compounds read low 0.998 | locus YHR094C, strain hxt1, active compounds read low 1.02 | locus YHR129C, strain ARP1, active compounds read low 1 | locus YHR142W, strain chs7, active compounds read low 0.964 | locus YHR200W, strain rpn10, active compounds read low 1.03 | locus YIL066C, strain RNR3, active compounds read low 1.01 | locus YIL073C, strain SPO22, active compounds read low 1.08 | locus YIL125W, strain kgd1, active compounds read low 1.03 | locus YIR030C, strain dcg1, active compounds read low 1.03 | locus YJL092W, strain hpr5, active compounds read low 0.974 | locus YJL095W, strain BCK1 (second series), active compounds read low 0.971 | locus YJL095W, strain BCK1, active compounds read low 1.02 | locus YJL115W, strain asf1, active compounds read low 0.969 | locus YJL129C, strain trk1, active compounds read low 0.967 | locus YJL134W, strain LCB3, active compounds read low 1 | locus YJL154C, strain vps35, active compounds read low 0.957 | locus YJL164C, strain tpk1, active compounds read low 0.986 | locus YJL166W, strain qcr8, active compounds read low 0.979 | locus YJL168C, strain set2, active compounds read low 1.03 | locus YJL187C, strain SWE1 (second series), active compounds read low 1.01 | locus YJL187C, strain SWE1, active compounds read low 0.979 | locus YJR043C, strain POL32, active compounds read low 0.994 | locus YJR066W, strain TOR1, active compounds read low 0.941
